GalR3 antag = blocks the human galanin receptor 3. O60755. HEK293 GalR3-CNG cAMP membrane potential fluorescence; galR3 body fused to GalR1 C-terminus. inhibition, % at 3 µM. hit rate 0.44% among 360,000. AID 651719;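 active means inhibition above the screen-wide average plus 3 SD, cut at about 13% in these data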;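 further: forskolin and galanin both at EC90 stimulate the cells; cAMP rise reported by CNG channel membrane potential dye signal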
FXN GAA850 act = increases GAA850 frataxin promoter reporter activity; HEK293 lucGAA850 FXN promoter luciferase reporter, 24 h; percent of 10 µM SAHA response; activation, % at 6 µM; hit rate 0.56% among 360,000; AID 540364;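 active means activation above the average of all compounds screened plus 3 SD, cutoff fixed separately per campaign, cut at about 7.5% in these data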
SMARCA2 activ = activators of SMARCA2 function | MG213 cells, MMTV-luciferase reporter, dexamethasone, overnight | activation, % at 9.1 µM | hit rate 1% among 370,000 | AID 652017; in the data active means activation above about 7.8%
COUP-TFII inh = inhibitors of human COUP-TFII (NR2F2); inhibition, % at 8.6 µM; hit rate 0.7% among 370,000; HEK293T NGFI-A luciferase reporter, luminescence; AID 686940;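 active means inhibition above a per-plate cutoff, mean inhibition of test wells between control levels plus 3 SD, cut at about 38% in these data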;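 further: cells cotransfected with COUP-TFII expression vector driving the NGFI-A reporter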
Target sequence (P24468 whole entry, looked up): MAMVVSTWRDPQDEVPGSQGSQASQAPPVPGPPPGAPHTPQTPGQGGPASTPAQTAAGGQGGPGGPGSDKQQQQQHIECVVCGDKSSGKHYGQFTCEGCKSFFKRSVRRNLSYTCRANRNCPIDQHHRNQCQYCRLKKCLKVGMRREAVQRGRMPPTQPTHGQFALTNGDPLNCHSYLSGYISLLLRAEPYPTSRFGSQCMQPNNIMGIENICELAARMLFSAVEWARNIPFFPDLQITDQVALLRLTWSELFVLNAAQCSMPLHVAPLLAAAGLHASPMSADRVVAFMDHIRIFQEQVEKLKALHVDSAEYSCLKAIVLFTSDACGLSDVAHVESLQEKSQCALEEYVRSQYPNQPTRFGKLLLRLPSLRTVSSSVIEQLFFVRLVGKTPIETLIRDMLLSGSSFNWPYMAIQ
H9c2 protect = protects H9c2 cardiomyocytes from peroxide injury; H2O2 injury protection, ATPLite, 2 h; protection from H2O2 cell death, % at 20 µM; hit rate 0.63% among 360,000; AID 588492;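 active means compounds giving at least 50% protection of heart cells from peroxide-induced death in the single-dose screen, raw or plate-pattern-corrected value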
Gli-Sufu antag = antagonists of Gli-Sufu signaling. Sufu-KO-LIGHT fibroblasts, Gli luciferase reporter luminescence. inhibition, % at 5 µM. hit rate 0.74% among 340,000;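 active means inhibition above about 55%, limit read from the data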
VP16 Luc counter = VP16 inhibition counter-screen for COUP-TFII. inhibition, % at 8.5 µM. hit rate 25% among 2,500. HEK293 Gal4-VP16 luciferase reporter, luminescence. shares compounds with COUP-TFII inh; in the data active means inhibition above about 13%
NR2F2 inh conf = COUP-TFII (NR2F2) inhibition, confirmation assay; inhibition, % at 8.5 µM; shares compounds with COUP-TFII inh; AID 687008; HEK293 NGFI-A luciferase reporter, luminescence; hit rate 45% among 2,500;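 active means mean inhibition over three repeats above a set limit taken from the earlier primary screen, cut at about 38% in these data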
Numbers stand for hits; n = inactive; x = not tested or not shown. Shown are actives, neighbours in structure and some others; about 3.4% of the full set was active somewhere.

SMILES	GalR3 antag	FXN GAA850 act	SMARCA2 activ	COUP-TFII inh	H9c2 protect	Gli-Sufu antag	VP16 Luc counter	NR2F2 inh conf
Cc1cc(C(=O)COC(=O)c2ccccc2Br)c(C)n1CC1CCCO1 (centres undefined)	n	n	n	90	n	76	85	101
c1ccc(-c2ccc(-c3nc(-c4ccccn4)no3)cc2)cc1	n	n	n	63	n	81	71	88
O=C(/C=C/c1cccnc1)/C=C/c1cccnc1	n	n	n	59	n	n	38	n
COc1ccc(Nc2ccnc3ccccc23)cc1	n	n	n	40.4	n	n	n	n
COC(=O)[C@@H]1CCCN1Cc1nc(Cc2ccccc2F)no1	n	n	n	n	n	n	x	x
COc1ccccc1N(/N=C1\Sc2ccccc2C1=O)C(C)=O	n	n	n	38.9	n	n	n	n
C=C(C)/C=C1/CN(Cc2ccc3c(c2)OCO3)C(=N)N1C(=O)OCc1ccccc1	x	x	n	n	x	x	x	x
Cc1cc(C(=O)CSc2n[nH]c(-c3ccccc3F)n2)c(C)n1Cc1cccs1	n	n	n	n	n	n	x	x
COc1ccc(N/C(N)=N/c2nc(C)cc(C)n2)cc1	n	n	n	n	n	x	x	x
Cc1ccc(S(=O)(=O)Nc2cccc(C(=O)NCC3CCCO3)c2)cc1F (centres undefined)	n	n	n	n	n	n	x	x
O=C1c2cccc3c([N+](=O)[O-])ccc(c23)C(=O)N1c1ccc(Cl)cn1	n	n	n	n	n	n	x	x
O=C(N/N=C/c1sc(N2CCOCC2)nc1-c1ccccc1)c1cccc(S(=O)(=O)N2CCCC2)c1	n	n	n	38	n	n	n	67
Cn1c(=O)oc2cc(S(=O)(=O)NCc3ccncc3)ccc21	n	n	n	44	n	n	n	n
O=C(CSc1nnc(-c2ccccn2)n1Cc1ccco1)Nc1ccc(Oc2ccccc2)cc1	x	x	n	n	x	x	x	x
COc1cccc(C2=NOC(C(=O)NCc3ccccc3)C2)c1 (centres undefined)	n	n	n	n	n	n	x	x
C/C(=N/NC(=O)CN(c1ccccc1)S(=O)(=O)c1ccccc1)c1ccccc1O	n	n	n	41	n	n	n	n
CN(C(=O)COC(=O)c1c2c(nc3ccccc13)/C(=C/c1cccc([N+](=O)[O-])c1)CCC2)C1CCS(=O)(=O)C1 (centres undefined)	n	n	n	n	n	n	x	x
COc1ccc(C(=O)Nc2ccc(N3CCCCCC3)cc2)cc1S(=O)(=O)N1CCOCC1	n	n	n	49	n	n	n	n
Cc1ccc(CSc2nnc(-c3ccccn3)n2Cc2cccs2)cc1	n	n	n	n	n	x	x	x
O=C1CCC[C@H]2C[C@H](NCc3ccc(Br)cc3)CC[C@]23CCCN13	x	x	x	n	x	x	x	x
Cc1cc(C)c(C)c(S(=O)(=O)NCc2ccncc2)c1C	n	n	n	38	n	n	n	n
CCN1/C(=C\C=C(C(C)=O)C(C)=O)Sc2ccccc21	n	n	n	n	n	n	x	x
CN(C(=O)CSc1nnc(-c2ccco2)n1Cc1ccccc1)C1CCS(=O)(=O)C1 (centres undefined)	n	n	n	n	n	n	x	x
C=Cc1ccc(C(=O)Nc2nnc(-c3cccnc3)s2)cc1	x	x	n	n	x	x	x	x
CCN(c1ccc(NC(=O)c2ccc(N3CCCC3=O)cc2)cc1)C(C)C	n	n	n	48.6	n	n	n	n
SMILES	GalR3 antag	FXN GAA850 act	SMARCA2 activ	COUP-TFII inh	H9c2 protect	Gli-Sufu antag	VP16 Luc counter	NR2F2 inh conf
COc1ccc(C(C)(C)C)cc1NC(=O)COC(=O)CN1C(=O)NC2(CCCCC2C)C1=O (centres undefined)	n	n	n	n	n	n	x	x
Cc1cc(Cl)ccc1OCCCC(=O)NO	n	n	n	52	n	n	n	47
CC(=O)c1cn(CC(=O)Nc2ccccc2)c2ccccc12	n	n	n	47	n	n	n	n
COCCCNC(=O)C[C@H]1C[C@@]2(C(=O)OC)C(=C[C@H](C(C)C)O[C@@H]2C2CC2)N(Cc2ccc(Cl)cc2Cl)C1=O	x	x	n	n	x	x	x	x
O=C(Nc1ccc(C(=O)O)cc1)/C(=C\c1ccc2c(c1)OCO2)NC(=O)c1ccccc1Cl	n	n	n	n	n	x	x	x
O=C1N/C(=N/S(=O)(=O)c2ccccc2)S/C1=C/c1cccnc1	n	n	n	n	n	n	x	x
S=C(NCc1ccc(Cl)cc1)NC1CCN(Cc2ccccc2)CC1	n	n	n	52	n	n	n	n
N/C(=N\OC(=O)c1ccccc1Cl)c1cccc([N+](=O)[O-])c1	n	n	n	n	n	n	x	x
COc1ccccc1N1C(=O)CC(Sc2n[nH]c(-c3cccc(C)c3)n2)C1=O (centres undefined)	n	n	n	n	n	n	x	x
COC(=O)C1=C(C(=O)OC)[C@@]2([C@@H](Cc3ccc(C)cc3)Nc3ccccc3)C=C[C@@H]1O2	x	x	x	81	x	x	31	n
Cc1cc(C)nc(NC(N)=NCCc2ccccc2)n1	n	n	n	43	n	n	n	n
CC1Sc2ccc(S(=O)(=O)N3CCC(C(=O)Nc4ccc(Cl)cc4)CC3)cc2NC1=O (centres undefined)	n	n	n	66	n	69	16	73
CC(=O)NC(C)(c1ccccc1)c1nc(/C=C/c2ccccc2)cs1 (centres undefined)	n	n	n	n	n	x	x	x
Cc1ccc(-c2cc(N)n(Cc3ccc(Cl)cc3)n2)cc1	89	n	n	48	n	n	n	n
Cc1cc(Cl)c(S(=O)(=O)N2CCN(c3ccccn3)CC2)cc1OCC(=O)NC1CCCCC1	n	n	n	42.9	n	n	n	n
O=C1CCCN2N=C(SCC(=O)Nc3cccc(C(F)(F)F)c3)SC2=N1	n	n	n	53	n	n	n	50
CCCCNC(=O)C1(C)CCCCN1C(=O)c1ccc2c(c1)C(C)(C)CCC2(C)C (centres undefined)	n	n	n	37.9	n	x	n	n
CCN(CC)S(=O)(=O)c1ccc(C)c(NC(=S)N2CCN(c3ccccn3)CC2)c1	n	n	n	n	n	n	x	x
